Results: ChEMBL document CHEMBL4513216, “Probing the Open Global Health Chemical Diversity Library for Multistage-Active Starting Points for Next-Generation Antimalarials” (ACS Infect Dis, 2020)
Hit rate of the full screen: of about 69,000 compounds, about 8,600 (12%) showed an effect of 50% or more. Shown is part of a subset that was picked to be rich in strong results.

tested on: Plasmodium berghei; assay: Screen against P. berghei liver stage (PbLuc), transformed with Luciferase, at 10uM; format: functional, HepG2; conditions: tested at 10 uM

Going from `CC(=O)N1CCC1c1cc(N2CCNC(=O)C2)nc(C)n1` (centres undefined) to `Cc1ccc(C(C)NC(=O)N2CCNC(=O)CC2)cc1F` (centres undefined), the INHIBITION rises from 12.84% to 42.3%.

Going from `Cc1csc(N2CCN(Cc3nccn3C)CC2C)n1` (centres undefined) to `Cc1csc(N2CCN(Cc3cscn3)CC2C)n1` (centres undefined), the INHIBITION rises from 30% to 45.9%.

Going from `Cc1csc(N2CCN(Cc3cccnc3)CC2C)n1` (centres undefined) to `Cc1csc(N2CCN(Cc3ccccn3)CC2C)n1` (centres undefined), the INHIBITION falls from 61.8% to 2.3%.

Going from `Cc1cnc(CN2CCN(c3nc(C)cs3)C(C)C2)cn1` (centres undefined) to `Cc1csc(N2CCN(Cc3cnc(C)s3)CC2C)n1` (centres undefined), the INHIBITION falls from 78.8% to 21.6%.

Going from `CN(C)Cc1ccc(CNC(=O)NCC2(C)CCCS2)cc1` (centres undefined) to `COc1ccc2c(ccn2CCC(=O)NCc2ccc(C(=O)O)cc2)c1`, the INHIBITION falls from 49.3% to 7.83%.

Compared with `Cc1ccc(-c2ncc(C(=O)NS(C)(=O)=O)s2)c(C)c1`, `Cc1ccc(C)c(CS(=O)(=O)CC(=O)NCCCOC(C)C)c1` is higher in INHIBITION: -2.53% for the first, -2.19% for the second.

First: CNC(=O)NC(=O)CCSCc1cc(Cl)cc2cccnc12
Second: CNC(=O)[C@@H](c1ccccc1)N1CCC[C@H]1C(=O)NCc1ccccn1
The INHIBITION of the first is lower: -51.1% for the first, 34.6% for the second.

Compared with `CC(C)NC(=O)N(C)C1CCN(c2ccccc2Cl)C1=O` (centres undefined), `COc1ccc(C(C)NC(=O)N2CCNC(=O)CC2)cc1F` (centres undefined) is higher in INHIBITION: -6.61% for the first, 74.8% for the second.

First: Cc1n[nH]c(C)c1CC(=O)N1CCC(O)(CN2CCOCC2)C1 (centres undefined)
Second: Cc1n[nH]c(C)c1CCC(=O)N1CCC(O)(CN2CCOCC2)C1 (centres undefined)
The INHIBITION of the first is lower: -23.55% for the first, 53.65% for the second.

Going from `Cc1n[nH]c(C)c1CCC(=O)N1CCC(O)(CN2CCN(C)CC2)C1` (centres undefined) to `CCOCCC(=O)N1CCc2cccc(S(=O)(=O)N3CCOCC3)c2C1`, the INHIBITION rises from -15.15% to 53.9%.

Going from `c1nc(N2CCOC(Cn3cncn3)C2)c2cc[nH]c2n1` (centres undefined) to `c1ccc(NCc2cnc3n2CCN(CC2CCOC2)CC3)nc1` (centres undefined), the INHIBITION falls from 33.8% to 27.6%.

First: COCC(=O)N1CCc2cccc(S(=O)(=O)N3CCOCC3)c2C1
Second: CCCOC(=O)N1CCc2cccc(S(=O)(=O)N3CCOCC3)c2C1
The INHIBITION of the first is higher: 33.9% for the first, 20.3% for the second.

Compared with `N#Cc1cc(NC(=O)c2ccccn2)ccc1N1CCC(O)CC1`, `N#Cc1cc(NC(=O)c2ccccc2)ccc1N1CCC(O)CC1` is higher in INHIBITION: -5.25% for the first, -4.86% for the second.

Compared with `N#Cc1cc(NC(=O)c2ccncc2)ccc1N1CCC(O)CC1`, `N#Cc1cc(NC(=O)c2ccsc2)ccc1N1CCC(O)CC1` is lower in INHIBITION: 62.3% for the first, 35.1% for the second.

Compared with `Cc1ccsc1C(=O)Nc1ccc(N2CCC(O)CC2)c(C#N)c1`, `Cc1ccc(C(=O)Nc2ccc(N3CCC(O)CC3)c(C#N)c2)s1` is lower in INHIBITION: 96.1% for the first, 17.6% for the second.

Compared with `Cn1cccc1C(=O)N[C@H]1CN(Cc2ccoc2)[C@@H]2CCCO[C@H]12`, `Cc1cc(CN2C[C@@H]3CN(C(=O)c4cccn4C)CCO[C@@H]3C2)no1` is higher in INHIBITION: 34.9% for the first, 89.3% for the second.

First: COCC(=O)NCc1nn(CCN2CCCC2)c(=O)c2ccccc12
Second: O=C1CCCN1Cc1ncn2c1CN(C(=O)Cc1cccs1)CCC2
The INHIBITION of the first is lower: 31.3% for the first, 32.2% for the second.

Going from `Cc1nc(C)n(CC2CCCCN2CC(=O)Nc2nnc(C)s2)n1` (centres undefined) to `Cc1ncc(C(=O)N2CCCC(C(=O)c3nccn3C)C2)c(O)n1` (centres undefined), the INHIBITION falls from 4.71% to -6.01%.

Going from `CCN(CCOC)C(=O)c1ccc2c(c1)nc(N1CC[C@H](O)C1)n2C` to `Cc1cnc(CCN(C)C(=O)c2cccc(N(C)C)c2)s1`, the INHIBITION rises from 1.74% to 33.7%.

Going from `Cc1cccc(C)c1OCC(O)CNCc1c(C)nn(C)c1N(C)C` (centres undefined) to `Cc1cnc(CCN(C)C(=O)c2cccc(C)c2O)s1`, the INHIBITION rises from 19.4% to 58.8%.

First: c1nc2n(c1CN1CCOCC1)CCN(C1CCOC1)CC2 (centres undefined)
Second: c1nc2n(c1CN1CCCCC1)CCN(C1CCOC1)CC2 (centres undefined)
The INHIBITION of the first is lower: -52.3% for the first, -33.9% for the second.

Compared with `c1nc2n(c1CN1CCCC1)CCN(C1CCOCC1)CC2`, `c1ccc(NCc2cnc3n2CCN(C2CCOC2)CC3)nc1` (centres undefined) is higher in INHIBITION: 80% for the first, 81.2% for the second.

Going from `O=C(C1CCOC1)N1CCc2ncc(CNc3ccccn3)n2CC1` (centres undefined) to `O=C(C1CCN(c2cccnn2)C1)N1CCOCC1` (centres undefined), the INHIBITION falls from 41.5% to 18.3%.

Going from `c1cnc(N2CCC3(CCN(CC4CCOC4)CC3)CC2)nc1` (centres undefined) to `Cc1ccc(N2CCC3(CCN(C(=O)c4ccccn4)CC3)CC2)nn1`, the INHIBITION falls from 15.6% to 0.72%.

Compared with `CC(NC(=O)OC(C)(C)C)c1nnc(S(=O)(=O)Cc2ccc(Cl)cc2)o1` (centres undefined), `COc1ccccc1C(C)(C)NC(=O)c1ccc(F)c(NC(C)=O)c1` is lower in INHIBITION: -19.1% for the first, -47% for the second.

Going from `O=C([C@H]1C[C@H]2OCC[C@H]2N(Cc2ccco2)C1)N1CCCO1` to `O=C(N1CCCO1)[C@@]12CCO[C@@H]1CCN(Cc1ccccc1)C2`, the INHIBITION falls from 34.6% to -10.4%.

Compared with `CCn1c(=O)c2sccc2n(CC(=O)Nc2cccc(Cl)c2)c1=O`, `Cn1c(=O)c2sccc2n(CC(=O)Nc2cccc(Cl)c2)c1=O` is lower in INHIBITION: 33.3% for the first, -25.5% for the second.

Going from `O=C(Cn1c(=O)[nH]c2cn(-c3ccccc3)c(=O)n21)Nc1ccccc1` to `CC(C)n1c(=O)c2sccc2n(CC(=O)Nc2ccccc2)c1=O`, the INHIBITION rises from 23.2% to 52.4%.

First: CC(C)n1c(=O)c2sccc2n(CC(=O)Nc2cccc(Cl)c2)c1=O
Second: CC(C)c1cccc(NC(=O)Cn2c(=O)n(C)c(=O)c3sccc32)c1
The INHIBITION of the first is lower: 19.3% for the first, 74.7% for the second.

Compared with `CC1=N[C@@]2(CC[C@@H]3CN(S(=O)(=O)CC(C)C)C[C@@H]32)C(=O)N1CC(C)C`, `O=c1ccc(S(=O)(=O)N2CCCC2)cn1CC1CCCCO1` (centres undefined) is lower in INHIBITION: 40.4% for the first, -15% for the second.

First: CCN(CC)CCNC(=O)CCc1c(C)nn(-c2ccccc2Br)c1C
Second: Cc1c2ncn(CC(=O)c3ccccc3)c(=O)c2nn1C
The INHIBITION of the first is lower: 6.55% for the first, 14.9% for the second.

Compared with `CC(C)(C)NC(=O)c1cccc(CN2CCS(=O)(=O)CC2)c1`, `CCC(O)CN1CCN(C(=O)c2cccc(CC#N)c2)CC1` (centres undefined) is lower in INHIBITION: 47.3% for the first, -12.2% for the second.

Going from `Cc1cc(C)n(CC(C)CNC(=O)NCc2csc(C)n2)n1` (centres undefined) to `Cc1cnc(CCN(C)C(=O)c2ccc(O)nc2C)s1`, the INHIBITION rises from 35.4% to 60.2%.

Compared with `Cn1cnnc1SC1CCc2ccccc2NC1=O` (centres undefined), `Cn1nnnc1SC1CCc2ccccc2NC1=O` (centres undefined) is higher in INHIBITION: 34.3% for the first, 56.3% for the second.

Compared with `Cc1nnc(SC2CCc3ccccc3NC2=O)n1C` (centres undefined), `CN1CCC2(Cc3ccccc3CN(C(=O)c3ccc(Cl)cc3)C2)C1` (centres undefined) is lower in INHIBITION: 38.1% for the first, -17.2% for the second.

Compared with `O=C(NCc1ccc(-n2cncn2)nc1)c1ccc2c(c1)CCC2`, `Cc1noc2ncc(C(=O)NCC3CCS(=O)(=O)C3)cc12` (centres undefined) is lower in INHIBITION: -45.9% for the first, -49.1% for the second.

Going from `COC[C@]1(O)CCN(C2CCN(c3ccc(OC)cc3)CC2)CC1(C)C` to `CC1CCN(C(=O)C2CCN(c3ccc(Cl)cc3C#N)CC2)CC1`, the INHIBITION rises from 23.9% to 41%.

First: Cn1cnc2c1CCN(Cc1csc(C3CCCCC3)n1)C2
Second: CN(Cc1cnn(C)c1)C(=O)NC1CCCC1
The INHIBITION of the first is higher: 33.3% for the first, 8.38% for the second.

First: CCCNC(=O)C1CCN(CC(O)c2ccccc2C(F)(F)F)CC1 (centres undefined)
Second: CCCNC(=O)C1CCN(CC(O)c2ccc(C(F)(F)F)cc2)CC1 (centres undefined)
The INHIBITION of the first is lower: -4.12% for the first, 51.6% for the second.

Compared with `CCCNC(=O)C1CCN(CC(O)c2ccccc2)CC1` (centres undefined), `CCCS(=O)(=O)N1CCO[C@H]2[C@@H](Oc3cccnc3)CC[C@@H]21` is lower in INHIBITION: 30% for the first, 10.5% for the second.

First: CO[C@H]1CCN(Cc2cccc(C)n2)[C@@H]2CN(Cc3cccnc3)C[C@H]12
Second: c1cncc(CN2CC[C@@H]3[C@@H]2CCN3Cc2ccc3c(c2)OCO3)c1
The INHIBITION of the first is higher: 30.1% for the first, -8.51% for the second.

First: CCSc1ncc(-c2cc(C3CC3)nc(N)c2C#N)cn1
Second: CCSc1ncc(-c2cc(C3CCC3)nc(N)c2C#N)cn1
The INHIBITION of the first is higher: 52.8% for the first, 48.5% for the second.

First: CS(=O)(=O)c1ccc(-c2cc(C3CC3)c(C#N)c(N)n2)cc1
Second: N#Cc1c(C2CC2)cc(-c2ccc(F)c(F)c2)nc1N
The INHIBITION of the first is higher: -21.2% for the first, -42.8% for the second.

Compared with `CC(C)c1ncc(-c2cc(C3CCC3)nc(N)c2C#N)cn1`, `CCCNc1ncc(-c2cc(C3CC3)nc(N)c2C#N)cn1` is lower in INHIBITION: 62.6% for the first, 34.4% for the second.

First: Cc1ccc(N2CC[C@@H]3O[C@@H](COCc4cccnc4)CC[C@@H]32)nn1
Second: Cn1cc(CN2C[C@@H]3CN(C(=O)c4cccn4C)CCO[C@@H]3C2)cn1
The INHIBITION of the first is lower: 4.02% for the first, 24.9% for the second.

Going from `CCN(C(C)=O)C(c1ccc(Cl)cc1)c1ccccn1` (centres undefined) to `O=C(CN1C(=O)c2ccccc2CS1(=O)=O)c1ccc(Cl)cc1`, the INHIBITION rises from 33.7% to 55.4%.

Compared with `Cc1nc(-c2ccsc2)ccc1C(=O)N(C)CC1CC1`, `Cc1nc(O)ccc1C(=O)NCc1ncoc1C` is lower in INHIBITION: 27.7% for the first, -17.3% for the second.

Compared with `Cc1ncsc1CCN(C)C(=O)c1c(O)cccc1O`, `CN(Cc1cccs1)C(=O)CN1C(=O)c2cc(Cl)c(Cl)cc2C1=O` is lower in INHIBITION: 25.1% for the first, 14.8% for the second.

Going from `Cc1cc(CN2C[C@@H]3CN(C(=O)c4ccco4)CCO[C@@H]3C2)no1` to `CCCc1n[nH]c(C2CN(C(=O)c3cc4c(s3)CCC4)CCO2)n1` (centres undefined), the INHIBITION rises from 12% to 33.8%.

First: O=S(=O)(c1c(N2CCCCC2)ccc2nonc12)N1CCCCC1
Second: CC(NC(=O)N1CCNC(=O)CC1)c1ccc(OC(F)F)cc1 (centres undefined)
The INHIBITION of the first is higher: 8.41% for the first, -18.3% for the second.

Going from `CC(C)NC(=O)CC1COC2(CCN(Cc3ccsc3)CC2)C1` (centres undefined) to `N#Cc1ccc(CN2C(=O)c3ccccc3CS2(=O)=O)cc1`, the INHIBITION falls from 13.7% to -9.35%.

Compared with `O=C(CN1C(=O)c2ccccc2CS1(=O)=O)c1ccccc1`, `N#Cc1ccc(CN2C(=O)c3ccccc3CS2(=O)=O)c(F)c1` is lower in INHIBITION: 74.2% for the first, 15.2% for the second.
